Results filed as inconclusive are left out. Active and inactive are the calls of the source. Unless noted, calls come from the whole dose curve; as a rule, active = well fitted curve in the direction sought with a large enough effect in the repeat runs; inconclusive = weak or mixed curves; inactive = no such curve, though single readings can be large; an effect the other way counts as inactive or inconclusive.

Experiment [1] is described as follows: A CellTox Green Cytotoxicity Assay to monitor cytotoxicity in HepG2 cells - 8 hour (AID 1224890). Note: nearly all actives have a fitted effect of over 45% in size. Note: potency is the fitted concentration of half-maximal effect. In a few lines: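 Continuous culture of HepG2 cells with a membrane-impermeant DNA dye; rising fluorescence marks dead cells. Compound exposure lasted up to 40 h at 37 C, with reads every 8 h from 0 h.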
Experiment [2] in a line: qHTS assay to identify small molecule antagonists of the androgen receptor (AR) signaling pathway using the MDA cell line in the presence of 0.5 nM R1881 - cell viability counter screen (AID 1259242). Note: nearly all actives have a fitted effect of over 45% in size. Note: potency is the fitted concentration of half-maximal effect. In a few lines:
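Fluorescence from CellTiter-Fluor, which reports protease activity of live cells, was read 30 min after reagent addition to MDA-kb2 cells that had been incubated 16 hr with compound and 0.5 nM R1881.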
Background: Quantitative high-throughput screening tests each substance at several concentrations.

Experiment [3] deals with Androgen receptor (Homo sapiens) (UniProt P10275). Put plainly: qHTS assay to identify small molecule antagonists of the androgen receptor (AR) signaling pathway using the MDA cell line in the presence of 0.5 nM R1881 (AID 1259243). Note: nearly all actives have a fitted effect of over 50% in size. Note: potency is the fitted concentration of half-maximal effect. In a few lines: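 Inhibition of R1881 (0.5 nM final) induced reporter signal was measured in human MDA-kb2 cells; note the MMTV promoter also responds to GR. Exposure lasted 16 hr at 37C.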

The target of experiment [4] is Estrogen receptor (Homo sapiens) (UniProt P03372). As to the kind of experiment: qHTS assay to identify small molecule antagonists of the estrogen receptor alpha (ER-alpha) signaling pathway using the BG1 cell line in the presence of 0.1 nM 17-beta-estradiol (AID 1259244). Note: nearly all actives have a fitted effect of over 50% in size. Note: potency is the fitted concentration of half-maximal effect. In a few lines: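 Quantitative high-throughput screen in VM7Luc4E2 cells: compound plus 0.1 nM E2 (final), 22 h, 37C, 5% CO2; ONE-Glo added, 30 min room temperature, luminescence measured.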

Experiment [5] is described as follows: qHTS assay to identify small molecule phospholipidosis (PLD) inducers (AID 1259344; active = well fitted curve in the direction sought with a large enough effect; an effect the other way counts as inactive or inconclusive). In a few lines:
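HepG2 cells grown on collagen I take up LipidTOX Red while exposed to compound for 24 h; after fixation they are imaged at 20x and pit metrics are extracted.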

The nature of experiment [6]: qHTS assay to identify small molecule HDAC inhibitors (AID 1259364). Note: nearly all actives have a fitted effect of over 45% in size. Note: potency is the fitted concentration of half-maximal effect. In a few lines:
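Endogenous HDAC class I/II activity was measured in wild-type HCT-116 cells by HDAC-Glo luminescence after 2 h compound treatment.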

Experiment [7] can be described thus: qHTS assay to identify small molecule HDAC inhibitors - cell viability counter screen (AID 1259365). Note: series mostly up to about 92 µM; nearly all actives have a fitted effect of over 50% in size. In a few lines: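 CellTiter-Glo luminescence (30 min, room temperature) reported viability after a 2 h compound exposure at 37 C. Cells: wild-type HCT-116, 1,500 per well, seeded the night before.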
A short description of experiment [8]: qHTS assay to identify small molecule antagonists of the sonic hedgehog signaling (Shh) pathway - cell viability counter screen (AID 1259367). Note: nearly all actives have a fitted effect of over 55% in size. Note: potency is the fitted concentration of half-maximal effect. In a few lines: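 After a 4 hr settling period, 3T3 Gli1-Luc cells were treated with DMSO-dissolved chemicals and conditioned medium, kept 24 hr at 37C in 5% CO2, and assayed for viability by CellTiter-Fluor fluorescence following 1 hr reagent incubation.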

Experiment [9] is described as follows: qHTS assay to identify small molecule agonists of the sonic hedgehog signaling (Shh) pathway - cell viability counter screen (AID 1259366). Note: nearly all actives have a fitted effect of over 50% in size. Note: potency is the fitted concentration of half-maximal effect. In a few lines: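 Cytotoxicity counter screen: CellTiter-Fluor reagent added after 23 h compound exposure, then 1 h at 37C and fluorescence read. Cells were 3T3 Gli1-Luc, seeded 2,000 per well and dosed 4 h post-plating.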

A short description of experiment [10]: qHTS assay to identify small molecule antagonists of the estrogen receptor alpha (ER-alpha) signaling pathway using the BG1 cell line in the presence of 0.1 nM 17-beta-estradiol - cell viability counter screen (AID 1259241). Note: nearly all actives have a fitted effect of over 40% in size. In a few lines:
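Cytotoxicity counter-screen: live-cell protease activity measured by fluorescence (30 min reagent step) in the same wells. Cells were VM7Luc4E2 with endogenous ER-alpha and ERE-driven luciferase, treated 22 hr at 37C alongside 0.1 nM 17beta-estradiol final.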

Sequence of Estrogen receptor (Homo sapiens) (P03372 whole entry, looked up): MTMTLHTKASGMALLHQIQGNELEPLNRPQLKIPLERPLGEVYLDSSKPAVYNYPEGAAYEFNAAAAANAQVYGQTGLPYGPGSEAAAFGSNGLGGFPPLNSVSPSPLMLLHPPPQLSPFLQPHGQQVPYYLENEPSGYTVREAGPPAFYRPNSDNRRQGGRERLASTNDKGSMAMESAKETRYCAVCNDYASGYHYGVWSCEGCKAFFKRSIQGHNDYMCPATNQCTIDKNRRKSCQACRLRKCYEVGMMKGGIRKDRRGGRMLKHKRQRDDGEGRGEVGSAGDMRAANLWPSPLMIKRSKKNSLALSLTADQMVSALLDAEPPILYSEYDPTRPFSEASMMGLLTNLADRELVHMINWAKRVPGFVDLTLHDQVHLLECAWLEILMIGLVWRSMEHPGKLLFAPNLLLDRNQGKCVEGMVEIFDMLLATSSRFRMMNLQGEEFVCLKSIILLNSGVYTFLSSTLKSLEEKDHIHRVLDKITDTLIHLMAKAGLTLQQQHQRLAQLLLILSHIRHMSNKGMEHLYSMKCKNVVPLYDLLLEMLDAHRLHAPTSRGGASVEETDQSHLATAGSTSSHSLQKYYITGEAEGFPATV
Sequence of Androgen receptor (Homo sapiens) (P10275 whole entry, looked up): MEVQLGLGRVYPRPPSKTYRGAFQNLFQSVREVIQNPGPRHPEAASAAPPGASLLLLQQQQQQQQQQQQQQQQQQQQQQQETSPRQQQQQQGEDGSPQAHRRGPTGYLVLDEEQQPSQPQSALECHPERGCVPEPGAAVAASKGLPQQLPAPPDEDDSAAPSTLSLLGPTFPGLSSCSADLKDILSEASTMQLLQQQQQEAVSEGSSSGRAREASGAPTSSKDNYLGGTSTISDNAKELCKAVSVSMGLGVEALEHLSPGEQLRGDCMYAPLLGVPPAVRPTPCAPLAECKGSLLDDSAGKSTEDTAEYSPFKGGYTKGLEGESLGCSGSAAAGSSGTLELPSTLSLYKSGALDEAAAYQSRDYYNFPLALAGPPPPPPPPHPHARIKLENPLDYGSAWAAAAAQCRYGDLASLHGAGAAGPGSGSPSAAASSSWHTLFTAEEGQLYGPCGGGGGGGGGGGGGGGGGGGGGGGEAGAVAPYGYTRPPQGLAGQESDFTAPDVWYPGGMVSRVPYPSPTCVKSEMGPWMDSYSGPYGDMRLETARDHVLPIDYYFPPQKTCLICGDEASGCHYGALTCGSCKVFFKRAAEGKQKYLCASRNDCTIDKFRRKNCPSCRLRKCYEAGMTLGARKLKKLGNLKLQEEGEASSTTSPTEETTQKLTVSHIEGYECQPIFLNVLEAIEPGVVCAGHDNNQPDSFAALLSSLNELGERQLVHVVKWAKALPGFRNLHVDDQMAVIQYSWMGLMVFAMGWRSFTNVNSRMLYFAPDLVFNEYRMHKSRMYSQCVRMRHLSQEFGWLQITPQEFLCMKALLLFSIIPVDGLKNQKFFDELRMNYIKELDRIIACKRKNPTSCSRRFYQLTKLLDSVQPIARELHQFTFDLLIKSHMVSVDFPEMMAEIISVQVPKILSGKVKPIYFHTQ

Turning to `O=C(CCl)c1ccc(Cl)cc1Cl`, the Potency result in experiment [1], in experiment [2], in [4], in experiment [6], in [7] and in experiment [8] was “inactive” throughout. Moreover, the Potency in experiment [3] was 13.3 µM (active). For the same compound, the compound was classed as inactive in experiment [5].

Consider `c1ccc(C2CC2)c(OCC2=NCCN2)c1`, for which the Potency entry in [1], in experiment [2], in experiment [4], in experiment [6] and in experiment [7] was “inactive” throughout. Further, the result in experiment [5] was inactive.

Take `CCOP(=S)(OCC)SCn1nnc2ccccc2c1=O`: the Potency entry in experiment [1], in experiment [2], in experiment [6] and in experiment [7] was “inactive” in each case. Also, the Potency in experiment [4] is 48.6 µM (active).

For the compound `IC(I)=C(I)I`, the Potency is 38.9 µM (active) in experiment [1]; 61.1 µM (active) in experiment [2]; 15.4 µM (active) in [3]; 27.3 µM (active) in experiment [4]; 17.2 µM (active) in experiment [8]. For the same compound, the Potency result in experiment [6] and in [7] was “inactive” in each case.

As for `CCCCC(CC)COP(=O)(Oc1ccccc1)Oc1ccccc1` (stereo not given), the Potency result in [1], in experiment [2], in experiment [4], in experiment [6], in experiment [7] and in experiment [9] was “inactive” each time. Moreover, the Potency result in experiment [8] was “inactive”.

In the case of `O=[N+]([O-])c1ccc(F)c([N+](=O)[O-])c1`, the Potency result in experiment [1] and in experiment [7] was “inactive” each time. Also, the Potency is 30.9 µM (active) in experiment [2], 27.6 µM (active) in experiment [4], 12.3 µM (active) in [6] and 24.6 µM (active) in [9]. The compound was classed as inactive in experiment [5].

Regarding `O=C(NC(=O)c1c(F)cccc1F)Nc1ccc(OC(F)(F)C(F)OC(F)(F)F)c(Cl)c1` (stereo not given), the Potency entry in experiment [1], in experiment [2], in experiment [4], in experiment [6], in [7] and in experiment [9] was “inactive” throughout. Further, in experiment [8], the Potency entry was “inactive”.

In the case of `N#C/C(N)=C(/N)C#N`, the Potency entry in [1], in experiment [2], in experiment [4], in experiment [6] and in [7] was “inactive” in each case.

`NS(=O)(=O)C(F)(F)C(F)(F)C(F)(F)C(F)(F)C(F)(F)C(F)(F)C(F)(F)C(F)(F)F`: the Potency result in [1], in [2], in experiment [3], in experiment [4], in [6] and in experiment [7] was “inactive” throughout. Also, the Potency entry in [9] is “inactive”.

For the compound `C[N+](C)(C)CCCl`, the Potency entry in experiment [1], in [2], in experiment [3], in experiment [4], in experiment [6] and in experiment [7] was “inactive” throughout. Moreover, the Potency result in [9] and in experiment [8] was “inactive” each time.

Regarding `CCOP(=S)(OCC)SCSCC`, the Potency entry in experiment [1], in experiment [2], in experiment [4], in experiment [6], in experiment [7] and in [9] was “inactive” each time.

Regarding `CCCCCCCCCC(=O)O[C@H]1CC[C@H]2[C@@H]3CCC4=CC(=O)CC[C@@H]4[C@H]3CC[C@]12C`, the Potency result in experiment [1], in experiment [2], in [4], in experiment [6], in [7] and in [9] was “inactive” each time. The Potency entry in experiment [8] is “inactive”. Also, the outcome in [5] was inactive.

As for `CN1[C@@H]2CC[C@H]1CC(OC(=O)c1cc(Cl)cc(Cl)c1)C2` (stereo not given in full), the Potency entry in [1], in experiment [2], in [4], in experiment [6] and in [7] was “inactive” each time.

As for `Nc1ccc([N+](=O)[O-])cc1[N+](=O)[O-]`, the Potency entry in experiment [1], in experiment [2], in [4], in [6], in experiment [7] and in experiment [8] was “inactive” each time.

Take `O=C1CN=C(c2ccccc2)c2cc(Cl)ccc2N1CC1CC1`: the Potency result in experiment [1], in experiment [2], in experiment [6], in experiment [7], in experiment [9] and in [8] was “inactive” throughout. For the same compound, the call in experiment [5] was inactive.

For `CCOS(C)(=O)=O`, the Potency entry in experiment [1], in [2], in experiment [6], in experiment [7], in [9] and in [8] was “inactive” throughout.

For `CCOc1ccc(C(C)(C)COCc2cccc(Oc3ccccc3)c2)cc1`, the Potency entry in experiment [1], in [2], in experiment [4], in [6], in [7] and in experiment [8] was “inactive” throughout.

For the compound `O=Cc1ccc2c(c1)OCO2`, the Potency result in experiment [1], in experiment [2], in [6], in experiment [7], in experiment [9] and in experiment [8] was “inactive” in each case.

Take `CNC(C)Cc1ccccc1OC` (stereo not given): the Potency result in experiment [10], in experiment [2], in [4], in [6], in [7] and in experiment [8] was “inactive” throughout. In [5], the compound was called inactive.

In the case of `N#Cc1cc(I)c(O)c(I)c1`, the Potency result in [1], in experiment [6] and in [7] was “inactive” throughout. For the same compound, in experiment [3], the Potency is 54.5 µM (active).

Turning to `CC(C)N(CCC(C(N)=O)(c1ccccc1)c1ccccn1)C(C)C` (stereo not given), the Potency result in experiment [1], in [2], in experiment [6], in [7], in [9] and in experiment [8] was “inactive” in each case. Further, the compound was called inactive in experiment [5].

With `COP(=S)(Oc1cc(Cl)c(Br)cc1Cl)c1ccccc1` (stereo not given), the Potency result in experiment [10], in experiment [2], in [4], in experiment [6], in [7] and in experiment [9] was “inactive” throughout. Moreover, the Potency in [3] is 27.3 µM (active).

Turning to `Sc1ccccc1Cl`, the Potency result in experiment [10], in experiment [2], in [3], in experiment [4], in [6] and in experiment [7] was “inactive” in each case. Moreover, the Potency result in experiment [9] and in experiment [8] was “inactive” each time.

Source of the values: PubChem BioAssay (Tox21).
